# Only some compounds are listed: those with a hit (about 5.4% of all), similar ones and a draw of the others.
# Lassa entry inh: inhibitors of Lassa virus binding or cell entry; Lassa virus pseudotype entry inhibition, cell reporter; actives 1.2% (n = 300,000); Potency, µM (highest dose often 37.9 µM), for the others: at the highest dose activity change, negative = inhibition, most hits filed as inhibitors; calls by dose curve; tested in HEK293 cells; note: nearly all actives have a fitted effect of over 50% in size
# Vaccinia Venus: inhibitors of vaccinia virus (Venus reporter). Vaccinia virus Venus reporter expression, fluorescence. Potency, µM (series often up to 36.5 µM), for inactives: at the highest dose activity change, negative = inhibition, actives largely listed as inhibitors. actives 0.46% (n = 330,000). AID 720580; calls by dose curve; tested in A549 cells; note: nearly all actives have a fitted effect of over 30% in size
# MARV entry inh: Marburg virus entry inhibition; Marburg virus pseudotyped entry inhibition, cell reporter; Potency, µM (series often up to 37.8 µM), for the others: at the highest dose activity change, negative = inhibition, most hits filed as inhibitors; actives 1.8% (n = 300,000); AID 540276; calls by dose curve; tested in HEK293 cells
# VACV mCherry inh: inhibitors of vaccinia virus infection (mCherry reporter signal); Vaccinia virus mCherry reporter infection, fluorescence; Potency, µM (highest dose often 36.5 µM), for inactives: at the top dose activity change, negative = inhibition, most hits filed as inhibitors; actives 0.63% (n = 310,000); calls by dose curve; tested in A549 cells; note: nearly all actives have a fitted effect of over 35% in size
# FMDV inh: antivirals against foot and mouth disease virus; FMDV antiviral cell-based qHTS; actives 1.2% (n = 410,000); Potency, µM (top dose mostly 57.9 µM), inactives show top-dose activity change, negative = inhibition, most hits filed as inhibitors; calls by dose curve; tested in HEK293T cells; note: read-out not given here; nearly all actives have a fitted effect of over 45% in size
# Sm TGR inh: blocks Schistosoma mansoni thioredoxin glutathione reductase; Q962Y6; purified TGR, DTNB reduction, TNB absorbance 405 nm; Potency, µM (top dose mostly 114 µM), without a hit: at the top dose activity change, negative = inhibition, usual class: inhibitors; actives 3% (n = 360,000); AID 485364; active = well fitted inhibition curve with a large enough effect; inconclusive = small, poorly fitted or top-dose-only effect; inactive = no such curve, though single readings can be large or run the other way; note: nearly all actives have a fitted effect of over 60% in size
#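 TGR 20 nM + NADPH 100 uM (dispensed conc.), cpd preinc 15 min RT; start with NADPH (500 uM addition) then DTNB (15 mM addition). Kinetic TNB absorbance, 405 nm filter. Four-parameter Hill fit across titration.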
# The depositor's hits bear a star; i = inactive; ? = inconclusive; · = not tested or not shown; [ ] = dose if it differs, or a comment. % is set by controls: 0 for no effect and ±100 for the full control effect; potency is the fitted concentration of half-maximal effect.
SMILES,Lassa entry inh,Vaccinia Venus,MARV entry inh,VACV mCherry inh,FMDV inh,Sm TGR inh
CCCC(=O)Nc1ccc2c(c1)nc(CN1CCN(C(=O)OCC)CC1)n2C,-11%[46.1 µM],-15%,-28%[46.1 µM],-10%,-1%,16%
C/C(=N/Nc1nc(-c2ccccc2)cc(-c2ccc(F)cc2)n1)c1cccc(N)c1,?,?,-7%,22µM*,8%,-9%
Cc1ccc(-c2n[nH]c3c2C(c2cccs2)N(c2ccc(Cl)cc2)C3=O)cc1 (configuration not stated),?,-23%,?,?,?,2%
CC1=CC(=O)C(C(C)C)=CC1=NC(=O)c1ccc(C)cc1,·,-23%,·,-17%,8%,3.2µM*
COc1ccc(N2CCN(C(=O)c3oc4ccccc4c3NC(=O)CCc3cc(OC)no3)CC2)cc1,-21%[46.1 µM],-14%,-18%[46.1 µM],?,25µM*,-5%
COCCCNC(=O)c1ccc([N+](=O)[O-])cc1,-1%[46.1 µM],-16%,1%[46.1 µM],i,9%,-2%
O=C(c1ccc2nc(-c3ccco3)c(-c3ccco3)nc2c1)N1CCC2(CC1)OCCO2,-6%,·,4%,·,22%,1.6µM*
c1ccc(C2(CN3CCNC[C@H]3Cc3cccc4ccccc34)CC2)cc1,·,?,·,?,-23%,-19%
COc1ccc(C(=O)NC(=S)Nc2ccc(Cl)c(C(=O)O)c2)cc1,-18%[46.1 µM],-9%,-4%,i,-3%,40µM*
CC(C)(C)NC(=O)C(c1ccncc1)N(Cc1ccc(F)cc1)C(=O)c1ccc(-c2ccccc2)[nH]1 (configuration not stated),-22%[46.1 µM],-28%,?,-3%,18%,32µM*
Fc1ccc(CN2CCN3CCCC3C2C2CCCCC2)cc1F (configuration not stated),13µM*,?,?,·,?,-3%
CCc1nnc(NC(=O)CCS(=O)(=O)c2ccc(C)cc2)s1,-8%,-15%,?,?,-18%,?
CCOc1ccc(OCC(=O)c2c(O)c3ccccc3oc2=O)cc1,-7%,4%,-10%,·,4%,18µM*
CC1CCc2c(sc3nc(C4CC4)nc(N4CCN(C(=O)c5ccco5)CC4)c23)C1 (configuration not stated),?,?,?,14µM*,25µM*,·
C/C(=N\NC(=S)NC(C)C)c1ccccc1,·,-7%,·,-7%,1%,0.4µM*
CCCCN(Cc1ccccc1)S(=O)(=O)c1cc(Br)cc2c1N(C(=O)C1CC1)CC2,2%[46.1 µM],-8%,-28%[46.1 µM],-13%,28%,2%
CCCCn1c(C(C)NC(=O)CC)nc2ccccc21 (configuration not stated),·,1%,·,3%,-19%,5%
COc1ccc(-n2ncc(Cl)c(Cl)c2=O)cc1,?,-22%,?,-21%,8.9µM*,?
CCOC(=O)N1CCN(Cc2nc3cc(NC(=O)c4ccco4)ccc3n2C)CC1,·,·,·,·,-1%,50µM*
CCOC(=O)c1c(C)oc2ncnc(N3CCN(c4ccccc4)CC3)c12,-25%[46.1 µM],-21%,·,-18%,28µM*,-3%
Oc1ccc(-[n+]2c(-c3ccccc3)cc(-c3ccccc3)cc2-c2ccccc2)cc1,·,?,·,-9%,10µM*,-2%
COC(=O)CCCC1=CC2=C(c3ccccc3)C(=O)C(C)(OC(=O)C3CCCC3)C(=O)C2=CN1C1CCCC1 (configuration not stated),·,-5%,·,-21%,-12%,?
COc1cc(C(=O)ON=C2C=C(C)C(=O)C(C)=C2)cc(OC)c1OC,0%,18%,-25%,-6%,-16%,-4%
O=C1C2=C(NC(=S)NC2c2ccc(Cl)cc2)NC(c2ccc(Cl)cc2)N1c1ccc(Cl)cc1 (configuration not stated),-1%,·,16µM*,·,?,35%
O=C(CN1CCN(C(C(=O)Nc2cc(C(F)(F)F)ccc2Cl)c2ccccc2)CC1)NC1CC1 (configuration not stated),·,·,·,·,40µM*,·
Cc1[nH]c2c(ccc3ccccc32)c1C1C(CCN)C1(C)C (configuration not stated),?,·,26µM*,·,?,7%
CC(=C1C(=O)c2ccccc2C1=O)N1CCN(Cc2ccccc2)CC1,1%,-4%,20%,-13%,30%,40µM*
c1coc(CNc2nc3nonc3nc2NCc2ccco2)c1,-10%,-25%,?,-18%,?,50µM*
Cc1nc2nc(NCc3ccc(Cl)cc3)[nH]n2c(=O)c1Cc1ccccc1,-22%[46.1 µM],-5%,9%[46.1 µM],-10%,-18%,11%
COc1cc(Cl)c(NC(=O)CCc2nc3cccnc3n2-c2ccccc2)c(OC)c1,2%[46.1 µM],-8%,-22%[46.1 µM],-18%,?,-2%
